According to publication PMC8136818, “Evolving origin-of-transfer sequences on staphylococcal conjugative and mobilizable plasmids—who’s mimicking whom?”:

T1: SmpO408 (Staphylococcus aureus M0408)
T1 chain: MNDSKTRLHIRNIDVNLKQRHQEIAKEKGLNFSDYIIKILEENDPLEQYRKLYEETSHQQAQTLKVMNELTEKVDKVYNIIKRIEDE

T2: SmpOSep (Staphylococcus epidermidis VCU120)
T2 chain: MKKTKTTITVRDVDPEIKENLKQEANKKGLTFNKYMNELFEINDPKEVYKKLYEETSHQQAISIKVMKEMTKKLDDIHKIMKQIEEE

B1: ossA408-5 (dsDNA)
DNA 1: TTATTGGCGCCTAATA
DNA 2: TATTAGGCGCCAATAA
B2: ossA408 C11G (dsDNA)
DNA 1: TTATAGGCGCGTAATA
DNA 2: TATTACGCGCCTATAA
B3: ossA408-3 (dsDNA)
DNA 1: TTTTAGGCGCCTAATA
DNA 2: TATTAGGCGCCTAAAA
B4: OT408 For/Rev_18 (dsDNA)
DNA 1: TAATAGGTGGCAAATTTCCCTTATGCTCTT
DNA 2: AAGAGCATAAGGGAAATTTGCCACCTATTA
B5: ossA408-13 (dsDNA)
DNA 1: TTATAGGCGCCTTATA
DNA 2: TATAAGGCGCCTATAA
B6: ossA408-12 (dsDNA)
DNA 1: TTATAGGCGCCAAATA
DNA 2: TATTTGGCGCCTATAA
B7: ossB49 (dsDNA)
DNA 1: CCGATGATAGCAAATT
DNA 2: AATTTGCTATCATCGG
B8: ossA408-14 (dsDNA)
DNA 1: TTATAGGCGCCTATTA
DNA 2: TAATAGGCGCCTATAA
B9: ossA408-15 (dsDNA)
DNA 1: TTATAGGCGCCTAAAA
DNA 2: TTTTAGGCGCCTATAA
B10: ossASep (dsDNA)
DNA 1: TTTGCATACATTTAAA
DNA 2: TTAAATGTATGCAAA
B11: ossA408-2 (dsDNA)
DNA 1: TAATAGGCGCCTAATA
DNA 2: TATTAGGCGCCTATTA
B12: ossA408-9 (dsDNA)
DNA 1: TTATAGGCCCCTAATA
DNA 2: TATTAGGGGCCTATAA
B13: ossA408-1 (dsDNA)
DNA 1: ATATAGGCGCCTAATA
DNA 2: TATTAGGCGCCTATAT
B14: ossA408-8 (dsDNA)
DNA 1: TTATAGGGGCCTAATA
DNA 2: TATTAGGCCCCTATAA
B15: ossA408-4 (dsDNA)
DNA 1: TTAAAGGCGCCTAATA
DNA 2: TATTAGGCGCCTTTAA
B16: ossA408-16 (dsDNA)
DNA 1: TTATAGGCGCCTAATT
DNA 2: AATTAGGCGCCTATAA
B17: ossA408-10 (dsDNA)
DNA 1: TTATAGGCGGCTAATA
DNA 2: TATTAGCCGCCTATAA
B18: ossA408-7 (dsDNA)
DNA 1: TTATAGCCGCCTAATA
DNA 2: TATTAGGCGGCTATAA
B19: ossBSep (dsDNA)
DNA 1: TAAATGTATGCATATT
DNA 2: AATATGCATACATTTA
B20: ossA408 G6C (dsDNA)
DNA 1: TTATACGCGCCTAATA
DNA 2: TATTAGGCGCGTATAA

What was measured:
SmpO408 = target: T1, SmpO408; test: SPR (ReDCaT); 300 mM NaCl; 10 mM HEPES, 3 mM EDTA, 0.05% Tween 20, NaCl 150 mM (SmpO49 screens), 300 mM (SmpO45, SmpO408, SmpOUNa screens) or 250 mM (Table S4); pH and temperature not stated; protein 1 uM; high values mean tight binding; conditions: protein: recombinant; tags: His6-TEV, cleaved; chain copies: 4
How it was run: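 Protein with its tag removed was produced in E. coli BL21(DE3)pLysS and purified by nickel-affinity and then size-exclusion chromatography. On a Biacore T200 SA chip with reusable DNA capture, OriT oligonucleotides were captured at 1 μM on Fc2 and a linker alone on Fc1, and protein at 1 μM was injected at 30 μl/min with 60 s contact and 60 s dissociation in 10 mM HEPES, 300 mM NaCl, 3 mM EDTA, 0.05% Tween 20. DNA binding is given as %Rmax.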

SmpOSep = target: T2, SmpOSep; test: SPR (ReDCaT); 250 mM NaCl; 10 mM HEPES, 3 mM EDTA, 0.05% Tween 20, NaCl 150 mM (SmpO49 screens), 300 mM (SmpO45, SmpO408, SmpOUNa screens) or 250 mM (Table S4); pH and temperature not stated; protein 1 uM; high values mean tight binding; conditions: protein: recombinant; tags: His6-TEV, cleaved; chain copies: 4

| Binder | binding signal (SmpO408) [%Rmax] | binding signal (SmpOSep) [%Rmax] |
| --- | --- | --- |
| B1 | 67.9 ± 1.54 | – |
| B2 | 34.5 ± 1.85 | – |
| B3 | 64.4 ± 1.7 | – |
| B4 | 60.1 | – |
| B5 | 63.9 ± 1.66 | – |
| B6 | 68.3 ± 1.07 | – |
| B7 | – | 0.6 |
| B8 | 63 ± 0.997 | – |
| B9 | 63 ± 1.28 | – |
| B10 | – | 18.8 |
| B11 | 65.7 ± 2.04 | – |
| B12 | 6.86 ± 1.04 | – |
| B13 | 67.4 ± 2.06 | – |
| B14 | 7.62 ± 1.09 | – |
| B15 | 69 ± 1.82 | – |
| B16 | 65.1 ± 0.98 | – |
| B17 | 48.1 ± 2.02 | – |
| B18 | 49.8 ± 2.35 | – |
| B19 | – | 16.5 |
| B20 | 35.5 ± 2.44 | – |
